We go through 18 compounds from PubChem BioAssay.

SMILES strings stand for the structures.

Assay [1] relates to Human papillomavirus type 1a protein E7 (residues 44-93). Kind of assay: HPV1a E7 fragment binders on microarrays, primary screen, biochemical, small-molecule microarray, residues 44-93, 635 nm fluorescence (AID 1108).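 Note: E7 fragment applied at 1 µg/mL in TBST for 1 h at 4 C; score combines spot fluorescence with its signal to noise ratio.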 The following applies: small-molecule microarray binding, fluorescence 635 nm; higher = more signal.
Assay [2] is described as follows: modulators of HCV replicon luciferase signal, primary screen, HCV replication inhibitor project, Huh7 cells, luciferase reporter (AID 1109).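 Note: huh7 hepatoma cells harbouring a luciferase neomycin HCV replicon reporter; luciferase luminescence as measure of HCV replicon replication; test concentration not given here.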 The following applies: 48 h, higher = more signal.
Assay [3] addresses Left-right determination factor 2 (Homo sapiens) (UniProt O00292). Kind of assay: LEFTY2 binders on small-molecule microarrays, primary screen, biochemical, small-molecule microarray, 635 nm fluorescence scan (AID 1110). The following applies: LEFTY2 binding, higher = more signal.
Assay [4] has as its target Calmodulin-1 (Homo sapiens) (UniProt P0DP23). As to the kind of experiment: CALM1 binders on microarrays, EGTA buffer, profiling panel, biochemical, small-molecule microarray, Cy5-labelled CALM1 (AID 1111).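 Note: labelled calmodulin applied in Tris saline Tween buffer holding calcium plus EGTA and DTT.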 The following applies: Cy5-CALM1 binding fluorescence, higher = more signal.
Assay [5] has the same target. As to the kind of experiment: calcium-bound CALM1 binders on microarrays, profiling panel, artefact control for SMM control-protein annotation, biochemical, small-molecule microarray, Cy5-labelled CALM1, plus calcium (AID 1112).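 Note: score merges spot fluorescence with signal to noise from triplicate slides.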 The following applies: Cy5-CALM1 binding fluorescence, higher = more signal.
Assay [6] is described as follows: small-molecule microarray binders of probe aWnt5a, primary screen, biochemical, biotinylated probe, 635/667 nm fluorescence (AID 1113).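 Note: score merges 667 nm fluorescence intensity with signal-to-noise per printed feature.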 The following applies: higher = more signal.
A short description of assay [7]: small-molecule microarray binders of probe aShh, primary screen, biochemical, biotinylated probe, 635/667 nm fluorescence (AID 1114).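 Note: probe is biotin-labelled aShh protein from a stem cell growth factor screen; measures binding of labelled protein to compounds printed on the slide; score merges feature fluorescence at 667 nm with signal-to-noise.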 The following applies: higher = more signal.
Assay [8] is described as follows: small-molecule microarray binders of probe aNog, primary screen, biochemical, biotinylated probe, 635/667 nm fluorescence (AID 1115).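 Note: probe is biotinylated aNog protein used at 0.15 µg/mL for 1 h at 4 C; z-score combines 667 nm fluorescence of each spot with its signal to noise.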 The following applies: higher = more signal.
The target in assay [9] is Torsin-1A-interacting protein 1 (Homo sapiens) (UniProt Q5JTV8). Kind of assay: LAP1 binders from COS7 cell lysate, primary screen, small-molecule microarray, 635/667 nm fluorescence (AID 1116). The following applies: COS7-hLAP1 lysate binding, 635 nm fluorescence, higher = more signal.
Assay [10] addresses Alpha-bungarotoxin (Bungarus multicinctus) (UniProt P60615). As to the kind of experiment: alpha-bungarotoxin binders on microarray, profiling panel, artefact control for SMM control protein annotation, biochemical, small-molecule microarray, Alexa647 label, 635/667 nm fluorescence (AID 1117). The following applies: alpha-BTX-A647 binding fluorescence, higher = more signal.

Chain of Alpha-bungarotoxin (Bungarus multicinctus) (P60615 whole entry, looked up): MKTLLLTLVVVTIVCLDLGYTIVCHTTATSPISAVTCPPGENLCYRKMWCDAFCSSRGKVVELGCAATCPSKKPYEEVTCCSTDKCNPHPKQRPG
Chain of Left-right determination factor 2 (Homo sapiens) (O00292 whole entry, looked up): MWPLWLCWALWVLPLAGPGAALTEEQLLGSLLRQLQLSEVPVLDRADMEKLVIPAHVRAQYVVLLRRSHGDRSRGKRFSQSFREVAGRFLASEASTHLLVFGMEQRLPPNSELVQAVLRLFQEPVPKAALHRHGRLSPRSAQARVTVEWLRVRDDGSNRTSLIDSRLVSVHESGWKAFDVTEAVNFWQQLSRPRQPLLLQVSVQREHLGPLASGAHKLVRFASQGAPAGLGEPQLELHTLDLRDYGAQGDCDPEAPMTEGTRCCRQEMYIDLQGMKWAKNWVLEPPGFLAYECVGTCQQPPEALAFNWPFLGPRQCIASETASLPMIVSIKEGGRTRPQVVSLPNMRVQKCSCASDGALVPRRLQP
Chain of Torsin-1A-interacting protein 1 (Homo sapiens) (Q5JTV8 whole entry, looked up): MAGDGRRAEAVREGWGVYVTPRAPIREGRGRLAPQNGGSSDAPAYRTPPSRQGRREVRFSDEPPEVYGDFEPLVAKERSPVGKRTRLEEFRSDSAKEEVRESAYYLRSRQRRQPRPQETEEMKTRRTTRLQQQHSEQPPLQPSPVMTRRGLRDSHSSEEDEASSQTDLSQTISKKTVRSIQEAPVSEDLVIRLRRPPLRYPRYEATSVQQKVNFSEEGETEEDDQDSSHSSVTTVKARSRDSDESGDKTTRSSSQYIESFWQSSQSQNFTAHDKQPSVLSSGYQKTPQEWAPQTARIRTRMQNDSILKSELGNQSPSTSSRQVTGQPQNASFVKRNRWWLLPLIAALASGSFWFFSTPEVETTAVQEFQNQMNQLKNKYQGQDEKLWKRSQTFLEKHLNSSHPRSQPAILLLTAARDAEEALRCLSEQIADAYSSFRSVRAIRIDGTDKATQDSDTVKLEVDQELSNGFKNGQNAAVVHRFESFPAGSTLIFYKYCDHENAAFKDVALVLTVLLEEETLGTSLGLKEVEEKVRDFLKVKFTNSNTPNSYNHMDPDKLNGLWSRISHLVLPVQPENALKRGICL

For `Cc1ccc(S[C@]2(C(=O)NCCN3CCOCC3)CC(=O)N(Cc3ccccc3Cl)[C@@H]2c2ccc(CO)cc2I)cc1`, the composite z-score in assay [1] is 0.772; in [3] it was -1.45; in assay [4], 0.0002; in [5], 0.154; in assay [6], 0.522; in assay [7] it was 0.464. The composite z-score in assay [8] was 2.2; in assay [9], 2.35; in assay [10], -0.903. Besides, the z-score in assay [2] is -1.25.
Take `COc1ccc(C#Cc2ccc3c(c2)[C@]2(C(=O)N3)[C@H](c3ccc(OCCO)cc3)N3[C@H](c4ccccc4)[C@H](c4ccccc4)OC(=O)[C@H]3[C@@H]2C(=O)NC[C@H](O)c2ccccc2)cc1`: the composite z-score was 1.43 in assay [1]; 0.428 in [3]; 1.12 in [4]; -0.126 in assay [5]; -0.0462 in assay [6]; -0.0146 in [7]. Further, the results for the composite z-score in assay [8], in assay [9] and in assay [10] were -0.157, 0.64 and 1.87, respectively. The z-score in [2] was -2.21.
Take `CO[C@H]1O[C@H](CO)[C@@H](OC(=O)Nc2ccccc2)[C@H](OC(=O)c2cc3ccccc3[nH]2)[C@H]1OC(=O)c1cc2ccccc2[nH]1`: the composite z-score in [1] stood at 0.0679; in [3], 0.165; in assay [4], 0.204; in assay [5], 0.47; in assay [6] it was 0.0642; in [7] it was 0.14. Besides, the composite z-score in assay [8] is -0.367; in [9], 0.621; in assay [10] it was 0.326. The same compound registered a z-score in assay [2] of -2.05.
Consider `CC(c1ccccc1)C(O)C1C=CC2C(=O)N(C)C(=O)C2N1Nc1ccccc1` (stereo not given), for which the composite z-score is 1.23 in [1]; -0.541 in assay [3]; 2 in assay [4]; 0.735 in assay [5]; 0.157 in [6]; 0.208 in assay [7]. Moreover, the results for the composite z-score in [8], in assay [9] and in assay [10] were 0.462, 0.694 and 2.06, respectively. The compound further came in with a z-score in assay [2] of -0.684.
As for `COC(=O)[C@@]1(Cc2ccc(F)cc2)[C@H]2c3cc(C(=O)N(C)C)n(Cc4ccc(OC(F)(F)F)cc4)c3C[C@H]2CN1C(=O)c1ccccc1`, the composite z-score in [1] was 0.841; in assay [3] it was 0.242; in assay [4] it was 0.11; in assay [5] it was -0.191; in assay [6] it was -0.0758; in [7], 0.442. Besides, the composite z-score was 0.0924 in assay [8], -0.147 in [9] and 0.414 in assay [10]. In assay [2], this compound showed a z-score of 0.167.
As for `CCCC[C@@H](O)C1=C(COC)C[C@H]2C(=O)N(C)C(=O)[C@H]2[C@H]1CO`, the composite z-score is 0.0944 in assay [1]; 0.822 in [3]; -0.419 in assay [4]; -0.573 in [5]; -0.0417 in assay [6]; -0.138 in assay [7]. Further, the values for the composite z-score in assay [8], in [9] and in assay [10] were -0.267, 0.13 and -0.165, respectively. The z-score in assay [2] is -0.338.
As for `CC(C)[Si](C#C[Si](C(C)C)(C(C)C)C(C)C)(O[C@H](c1ccccc1)c1cn(Cc2ccccc2)nn1)C(C)C`, the composite z-score in assay [1] is 1.06; in [3], 0.637; in assay [4], 0.192; in assay [5], -0.774; in assay [6], -0.0794; in assay [7], -0.0769. In addition, the composite z-score was 0.256 in assay [8], 0.352 in assay [9] and 0.717 in [10]. The compound further registered a z-score in assay [2] of -0.0298.
Turning to `NC(=O)[C@H]1[C@@H]2C(=O)O[C@@H](c3ccccc3)[C@@H](c3ccccc3)N2[C@@H](c2ccc(OCCO)cc2)[C@]12C(=O)Nc1ccc(C#CCCO)cc12`, the composite z-score is 0.333 in [1]; -0.128 in [3]; 0.947 in assay [4]; 0.382 in assay [5]; 0.055 in assay [6]; -0.253 in assay [7]. Moreover, the composite z-score in [8] is -0.387; in assay [9], 0.757; in [10] it was 1.59. For the same compound, the z-score in assay [2] was -1.39.
Take `C=C(C(=O)CC[C@H](OC(=O)c1ccccc1-c1ccccc1C(=O)O)c1cccc(OCCO)c1)C(C)C`: the composite z-score in assay [1] is -0.304; in assay [3], -0.103; in assay [4], -0.119; in assay [5], -0.409; in assay [6], -0.184; in assay [7] it was -0.0605. In addition, the composite z-score in [8] is -0.1; in assay [9] it was -0.126; in [10], 0.436. For the same compound, the z-score in assay [2] was -1.73.
With `COc1ccc([Si](C)(C)[C@@H]2[C@@H](CC(=O)N3Cc4ccccc4C[C@H]3CO)O[C@]3(C(=O)N(Cc4ccc(N5C(=O)c6cccc7cccc5c67)cc4)c4ccccc43)[C@H]2C)cc1`, the composite z-score is 1.35 in [1]; 0.987 in [3]; 0.318 in assay [4]; -0.512 in assay [5]; -0.0585 in [6]; 0.0952 in assay [7]. Also, the composite z-score came to 0.251 in assay [8], 1.04 in assay [9] and 0.964 in assay [10]. Besides, the z-score in [2] was -3.96.
For `Cc1ccc(S[C@]2(C(=O)NC(C)C)CC(=O)N(Cc3cc(C(F)(F)F)cc(C(F)(F)F)c3)[C@@H]2c2ccc(CO)cc2)cc1`, the composite z-score in assay [1] was -0.411; in assay [3], -1.76; in [4], -0.491; in [5], 0.0262; in [6], 0.0857; in assay [7], -0.393. Further, the composite z-score was -0.143 in [8], 0.0702 in [9] and 0.26 in assay [10]. Moreover, the z-score in assay [2] was -0.343.
Consider `[N-]=[N+]=Nc1ccccc1C[C@@]1(C(=O)NCCN2CCOCC2)N=C(c2ccc(OCCCO)cc2)O[C@@H]1c1ccccc1N=[N+]=[N-]`, for which the composite z-score in assay [1] is -0.241; in assay [3], 0.0057; in [4], 1.94; in [5], 0.455; in [6], 0.0543; in assay [7], 0.411. The composite z-score was -0.406 in assay [8], 1.08 in [9] and 1.74 in [10]. This compound also returned a z-score in assay [2] of -2.99.
For the compound `COc1ccc(C#Cc2ccc3c(c2)[C@]2(C(=O)N3)[C@H](c3ccc(O)cc3)N3[C@H](c4ccccc4)[C@H](c4ccccc4)OC(=O)[C@H]3[C@@H]2C(=O)Nc2nc3ccccc3s2)cc1`, the composite z-score is 1.26 in assay [1]; 0.739 in [3]; 1.11 in assay [4]; 0.495 in assay [5]; -0.0685 in [6]; -0.0813 in [7]. Further, the composite z-score amounted to 0.352 in [8], 1.22 in [9] and 1.25 in [10]. Moreover, in assay [2], the z-score was -1.13.
Take `CC(C)(C)OC(=O)CC[C@@]1(C(=O)NCC(O)CO)N=C(c2ccc(OCCCO)cc2)O[C@@H]1c1ccccc1CN=[N+]=[N-]` (stereo not given in full): the composite z-score in assay [1] was 1.11; in assay [3], -0.222; in assay [4] it was 1.25; in assay [5] it was 0.311; in assay [6] it was -0.124; in assay [7], 0.108. For the same compound, the composite z-score in [8] worked out at 0.72; in [9], 1.64; in assay [10], 0.833. The z-score in assay [2] is -0.75.
For the compound `CC(C)NC(=O)[C@@]1(C)c2ccccc2C(=O)N(Cc2ccc(OC(F)(F)F)cc2)[C@H]1c1ccc(CO)cc1`, the composite z-score in assay [1] is 0.0959; in assay [3], -1.49; in [4], -0.43; in [5], 0.495; in assay [6], -0.124; in [7] it was -0.0833. Also, the values for the composite z-score in [8], in [9] and in [10] were -0.472, -0.284 and -0.94, respectively. In [2], the z-score was -0.706.
Take `C=CCN1Cc2ccccc2[C@@H]2OC(c3ccc(OCCCO)cc3)=N[C@]2(CC=C)C1=O`: the composite z-score in [1] is 0.139; in assay [3], 0.718; in assay [4], 0.698; in assay [5], -0.0856; in assay [6], 0.128; in [7], 0.0469. Further, the composite z-score was determined as 0.634 in [8], 2.02 in [9] and 2.04 in [10]. In [2], the z-score is -1.43.
`[N-]=[N+]=NCc1ccccc1C[C@@]1(C(N)=O)N=C(c2ccc(OCCCO)cc2)O[C@@H]1c1ccccc1`: the composite z-score in assay [1] was 1.43; in [3] it was -1.41; in [4], 1.85; in assay [5] it was 0.989; in assay [6] it was -0.0417; in [7], -0.0035. The results for the composite z-score in assay [8], in [9] and in assay [10] were -0.071, 2.07 and 2.33, respectively. Moreover, the z-score in [2] is -1.74.
With `CCC1=C2CN(Cc3ccccc3)[C@@H](C(=O)Cc3ccccc3)C2C=CCC1` (stereo not given in full), the composite z-score in [1] is 1.4; in [3] it was 0.133; in assay [4] it was -0.0133; in assay [5], -0.429; in [6], -0.124; in [7] it was -0.211. Also, the values for the composite z-score in assay [8], in assay [9] and in [10] were -0.185, 0.0878 and 0.0601, respectively. For the same compound, the z-score in assay [2] was -0.618.
